D2 ag-1: Beta-Arrestin HTS for Positive Allosteric Modulators of the Human D2 Dopamine Receptor: Agonists. D(2) dopamine receptor (Homo sapiens), P14416. DiscoveRx PathHunter D2 beta-arrestin, luminescence, 90 min; 100% = 57 uM dopamine signal. activation, % (test concentration not listed). 360,000 compounds, 0.084% hits; in the data active = activation above about 40%; inconclusive = between about 15% and that limit
Target sequence (P14416 whole entry, looked up): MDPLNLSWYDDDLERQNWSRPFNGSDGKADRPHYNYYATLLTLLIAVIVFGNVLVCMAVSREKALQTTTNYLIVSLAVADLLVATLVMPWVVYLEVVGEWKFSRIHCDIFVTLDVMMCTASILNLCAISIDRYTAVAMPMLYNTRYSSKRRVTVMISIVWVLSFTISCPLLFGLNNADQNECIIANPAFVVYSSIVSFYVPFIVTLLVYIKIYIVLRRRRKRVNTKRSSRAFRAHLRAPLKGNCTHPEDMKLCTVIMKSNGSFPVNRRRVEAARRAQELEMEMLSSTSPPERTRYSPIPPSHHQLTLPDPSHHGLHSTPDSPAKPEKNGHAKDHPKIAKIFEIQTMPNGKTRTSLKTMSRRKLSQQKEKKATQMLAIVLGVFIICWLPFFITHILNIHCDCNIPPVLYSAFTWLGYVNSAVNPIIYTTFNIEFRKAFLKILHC
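DiscoveRx PathHunter D2 beta-arrestin cells (2,100/well) attached overnight, then compound-stimulated 90 min at 37 C in HBSS/10 mM HEPES/0.1% Tween-20 buffer; beta-galactosidase complementation read by luminescence after 1 h at ambient temperature. Dopamine 57 uM final (EC100) as control.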
D2 PAM-1: HTS Assay for Positive Allosteric Modulators of the Human D2 Dopamine Receptor: Primary Screen for Potentiators. HEK293 T-REx D2, calcium flux, EC20 dopamine potentiation. AID 485347, 2010. potentiation, % at 10 µM. 340,000 compounds, 0.34% hits. D(2) dopamine receptor (Homo sapiens), P14416;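 active = potentiation over 3 SD above the plate norm, cut at about 30% in these data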; also: 0% is about no effect
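Cells plated with tetracycline inducer and held overnight at 30 C; calcium dye loaded 30–90 min at room temperature; baseline taken, compound added and read 180 s; EC20 dopamine then added and read 180 s.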
D2 ag-2: HTS Assay for Allosteric Agonists of the Human D2 Dopamine Receptor: Primary Screen for Agonists; D(2) dopamine receptor (Homo sapiens), P14416; HEK293 T-REx D2 cells, calcium flux agonist mode; activation, % at 2 µM; 340,000 compounds, 0.53% hits;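 active = activation over 3 SD above normal in the single-dose calcium agonist read, cut at about 30% in these data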; also: 0% is about no effect
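Tetracycline-induced HEK293 T-REx cells with force-coupled D2 receptor, plated overnight at 30 C, loaded with no-wash calcium dye. After a 10 s baseline, compound was pin-added and calcium flux read kinetically for 180 s; calcium rises flagged agonists.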
D2 antag: HTS Assay for Allosteric Antagonists of the Human D2 Dopamine Receptor: Primary Screen for Antagonists; D(2) dopamine receptor (Homo sapiens), P14416; HEK293 TREx D2 cells, calcium flux, dopamine EC80; inhibition, % at 10 µM; 340,000 compounds, 2% hits; in the data active = inhibition above about 30%; inactive = below that, where a call was filed; also: 0% is about no effect
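Measurement of antagonist activity uses fluorescent calcium dye in inducible HEK293 T-REx D2 cells: 10 s baseline, compound addition with 180 s read, EC80 dopamine addition with a further 180 s read.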
D2 PAM-2: Beta-Arrestin HTS for Positive Allosteric Modulators of the Human D2 Dopamine Receptor: Potentiators; D(2) dopamine receptor (Homo sapiens), P14416; DiscoveRx D2 beta-arrestin cells, luminescence, 90 min; 100% = 57 uM dopamine signal; potentiation, % (test concentration not listed); 360,000 compounds, 0.23% hits; in the data active = potentiation above about 50%; inconclusive = mostly about 30% to 49%
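PathHunter D2 cells, attached overnight at 37 deg C, received compound in DMSO plus dopamine at EC20 (50 nM final) for 90 min at 37 deg C. Beta-arrestin recruitment was read as luminescence after 1 h with detection reagent at ambient temperature.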
D3 ag: qHTS of D3 Dopamine Receptor Agonist: D3 Dopamine Receptor B-arrestin Agonist Confirmatory Assay; shares compounds with D2 ag-2; DiscoveRx D3 beta-arrestin cells, luminescence, 90 min; Potency, µM (doses to about 76.9 µM), without a hit: top-dose activation, most hits filed as activators; 2,300 compounds, 4% hits; AID 720506, 2013;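 also: potency is read from the fitted curve at half-maximal effect; 100% = dopamine control response; nearly all actives have a fitted effect of over 70% in size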
D2 ag-3: qHTS of D3 Dopamine Receptor Agonist: D2 Dopamine Receptor B-arrestin Agonist Counterscreen. shares compounds with D2 ag-2. DiscoveRx PathHunter D2 beta-arrestin, luminescence, 90 min; response scale: percent relative to full dopamine signal. Potency, µM (series often up to 76.9 µM), inactives show at the top dose activation, usual class: activators. 2,300 compounds, 5.9% hits. AID 720507, 2013; also: potency is read from the fitted curve at half-maximal effect; % of control where 0% means no effect; nearly all actives have a fitted effect of over 70% in size
Numbers without * were called inactive; u = inconclusive; x = not tested or not shown. Rows were chosen to be rich in hits. Some 2.4% of all compounds tested hit in one or more screens of this group. Unless noted, calls follow the shape of the dose curve; as a rule, active = well fitted activation curve with a large enough effect; inconclusive = small, poorly fitted or top-dose-only effect; inactive = flat fitted curve, though single readings scatter.

SMILES | D2 ag-1 | D2 PAM-1 | D2 ag-2 | D2 antag | D2 PAM-2 | D3 ag | D2 ag-3
COc1ccc(Br)cc1CNC(=O)c1cnc2sc(N3CCC(C)CC3)nn2c1=O | x | 4.8 | -0.6 | x | x | x | x
Cc1cccc(N2CCN(C(=O)c3c(C)oc4nc(C)nc(N5CCCC5)c34)CC2C)c1 (configuration not stated) | x | -3.0 | -0.3 | x | x | x | x
Cc1sc(NC(=O)c2ccco2)c(CN2CCN(c3ccccn3)CC2)c1C | 8.2 | -29.8 | 67.6* | 123.7* | 18.5 | 11.3% | 29.7%
Cc1cccc(N2CCN(CC(O)COCc3cccs3)CC2)c1C (configuration not stated) | 4.0 | -16.0 | 56.1* | 70.5* | -12.2 | 0.316µM* | 12.7%
CC(C(=O)Nc1ccc(N2CCOCC2)cc1)N1C(=O)c2ccccc2C1=O (configuration not stated) | -0.3 | -4.7 | 1.0 | -3.5 | -7.1 | x | x
CCOc1ccc(CNC(=O)C2CCN(S(=O)(=O)N3CCC(C)CC3)CC2)cc1OC | -3.1 | 17.7 | -0.9 | x | -3.9 | x | x
COc1cc(C2NC(=O)NC(C)=C2C(=O)OCc2ccc(C)cc2)cc(OC)c1OC (configuration not stated) | -6.2 | -12.0 | 0.0 | 34.5* | -16.0 | -6.5% | -1.2%
CN1CC(=O)N(CC(=O)Nc2ccc(N3CCOCC3)cc2)C1=O | -2.3 | 2.8 | -0.3 | -8.9 | -13.2 | x | x
COC(=O)c1ccccc1-c1ccc(/C=N/NC(=O)c2cc3ccccc3o2)o1 | -1.7 | -17.3 | 0.4 | -13.9 | -27.9 | x | x
COCCNc1nc2cc(-c3ccc(C)cc3)sc2c(=O)n1C | -2.5 | x | x | x | -2.8 | x | x
O=c1c2ccccc2oc2nc(-c3ccco3)n(CCc3ccccc3)c(=O)c12 | x | 2.9 | -0.9 | -5.3 | x | x | x
O=C(CCC(=O)c1ccccc1)NCCc1c[nH]c2ccccc12 | 3.5 | -20.1 | 66.2* | 5.1 | -12.9 | 13.7% | 5.5%
c1ccc(N2CCN(c3cnccn3)CC2)nc1 | -2.4 | 12.6 | -0.8 | 2.9 | -10.9 | x | x
Cc1ccc(NC(=S)Nc2ccc3[nH]c(=O)[nH]c3c2)cc1C | -7.7 | 10.7 | -0.4 | -4.3 | -15.3 | x | x
O=C(CSc1ncnc2scc(-c3ccccc3)c12)N1CCN(Cc2ccc3c(c2)OCO3)CC1 | u | -22.8 | 74.1* | 69.7* | 15.3 | 10.5% | u
COc1cc(C2N(Cc3ccccc3)CCN2Cc2ccccc2)ccc1OC(C)=O | -3.6 | -14.2 | 9.5 | 26.8 | -2.4 | -5.2% | -5.3%
CN(c1ccccc1)c1nc(N)c([N+](=O)[O-])c(N2CCCCCC2)n1 | 0.1 | 4.4 | 0.3 | 6.4 | -12.1 | x | x
CC1(C)COC(c2ccc3c(c2)OCO3)OC1 | -1.2 | x | x | x | 0.2 | x | x
Cc1ccccc1C(=O)O/N=C(\c1ccccc1)c1ccccn1 | u | -23.6 | 77.1* | 72.4* | 13.0 | u | u
COCc1cc(C)nc(SCc2ccc(F)cc2)c1C#N | -4.0 | 9.3 | 0.3 | 41.6* | -0.6 | -10.0% | -1.7%
COc1cc(CNC(=O)c2cc(C(=O)NCc3cc(OC)cc(OC)c3)n(C)n2)cc(OC)c1 | -1.8 | -8.8 | 0.9 | 18.0 | -10.3 | x | x
COc1cc(OC)c(NC(=O)Cn2cnc3nc4c(cc3c2=O)CCCC4)cc1Cl | x | 10.9 | 0.8 | x | x | x | x
Cc1cccc(N2CCN(CCCNC(=O)c3nnc(Cc4c(F)cccc4Cl)o3)CC2C)c1 (configuration not stated) | x | -17.6 | x | x | x | x | x
C=CCC(NCc1ccccc1)c1ccc(OC)cc1 (configuration not stated) | -6.3 | -8.4 | 0.6 | -23.2 | -5.6 | x | x
O=S(=O)(c1ccc(OCC(O)CN2CCN(c3ccc(F)cc3)CC2)cc1)N1CCOCC1 (configuration not stated) | 13.4 | -17.3 | 75.9* | 66.8* | -10.2 | 8.3% | u
SMILES | D2 ag-1 | D2 PAM-1 | D2 ag-2 | D2 antag | D2 PAM-2 | D3 ag | D2 ag-3
O=C(CN1CCN(c2ccccc2)CC1)c1ccc2cc[nH]c2c1 | -2.8 | -23.6 | 84.3* | 90.0* | -13.5 | 19.7% | 26.5%
CCOc1ccc(NC(=O)CN(C)C(=O)CCC2CCCCC2)cc1OCC | 1.8 | 5.9 | -1.4 | 12.1 | -16.4 | -4.2% | 0.5%
O=C(CCN1CCN(c2ccccc2)CC1)N/N=C/c1ccccc1O | 6.8 | -23.2 | 79.2* | 91.3* | -10.6 | -22.1% | u
COc1ccc2ccccc2c1CN1CCN(C(=O)c2ccco2)CC1 | 58.1* | -26.9 | 69.0* | 88.5* | 25.6 | u | 25.1µM*
CC(C)(O)CN(C(=O)c1ccc([N+](=O)[O-])cc1)C1CCCC1 | 3.4 | x | x | x | 2.3 | x | x
O=C(NCCc1ccc(F)cc1)C1CCN(C(=O)Nc2ccccc2)CC1 | -2.4 | -1.2 | -0.2 | 6.8 | -7.8 | x | x
NC(=O)c1ccc(SCC(=O)OCC(=O)NC2CCCCCCC2)c([N+](=O)[O-])c1 | 10.4 | 4.2 | -0.1 | 9.6 | -0.4 | 14.2% | 0.5%
COc1ccc(C2Nc3ccccc3NC3=C2C(=O)CC(C)(C)C3)cc1OC (configuration not stated) | 7.9 | -3.7 | 0.3 | 37.9* | -5.6 | -0.5% | -1.1%
Cc1ccc(-c2c(C)n3c4c(=O)n(C)c(=O)n(C)c4nc3n2-c2cccc(O)c2)cc1 | x | -4.1 | 0.0 | x | x | x | x
CCN(CC)c1ccc(NC(=O)c2cc(S(=O)(=O)N3CCc4ccccc43)cn2C)c(C)c1 | x | -0.7 | 0.0 | x | x | x | x
NC(=S)NC(=O)/C=C/c1ccccc1 | -4.6 | 0.9 | 0.3 | -3.2 | -14.5 | x | x
CC(=O)N1CCN(CC(=O)Nc2sccc2C#N)CC1 | -3.1 | 14.0 | 0.2 | 8.2 | -0.4 | x | x
